Publication PMC11062922 (Nature Chemical Biology, 2023)
Where two headings read alike, the source gives them in different places.

Legend:
Set-up in all cases: species or system human, MV4-11 + K-562 + COLO205 + SK-N-BE2 + OVCAR-8
BUB1 = details: read-out: apparent Kd, n = 1
MAPK14 = details: read-out: apparent Kd, n = 1
MAPK11 = details: read-out: apparent Kd; compound concentrations: 100 nM and 1000 nM (sheet 'Samples'), CATDS: 0.164145076514569; n = 1
MAPKAPK2 = details: read-out: apparent Kd; compound concentrations: 100 nM and 1000 nM (sheet 'Samples'), CATDS: 0.18697262000238801; n = 1
PIK3CD = details: read-out: apparent Kd, compound concentrations: 100 nM and 1000 nM (sheet 'Samples'), n = 1
CAMK2B = details: read-out: apparent Kd; compound concentrations: 100 nM and 1000 nM (sheet 'Samples'), CATDS: 1; n = 1
AXL = details: read-out: apparent Kd; compound concentrations:100 nM and 1000 nM (sheet 'Samples'); n = 1
EIF2AK1 = details: read-out: apparent Kd; compound concentrations:100 nM and 1000 nM (sheet 'Samples'); n = 1
BMP2K = details: read-out: apparent Kd; compound concentrations: 100 nM and 1000 nM (sheet 'Samples'), CATDS: 0.25599665936716798; n = 1
FN3KRP = details: read-out: apparent Kd; compound concentrations: 100 nM and 1000 nM (sheet 'Samples'), CATDS: 0.244187637168161; n = 1
MAP3K5 = details: read-out: apparent Kd; compound concentrations: 100 nM and 1000 nM (sheet 'Samples'), CATDS: 0.21983206185326901; n = 1
PDXK = details: read-out: apparent Kd; compound concentrations: 100 nM and 1000 nM (sheet 'Samples'), CATDS: 0.28989199258806803; n = 1
ERBB3 = details: read-out: apparent Kd; compound concentrations:100 nM and 1000 nM (sheet 'Samples'); n = 1
MAP3K1 = details: read-out: apparent Kd; compound concentrations:100 nM and 1000 nM (sheet 'Samples'); n = 1
RET = details: read-out: apparent Kd, n = 1
ZAK = details: read-out: apparent Kd; compound concentrations:100 nM and 1000 nM (sheet 'Samples'); n = 1
AURKB = details: read-out: apparent Kd, n = 1
DDR1 = details: read-out: apparent Kd; compound concentrations: 100 nM and 1000 nM (sheet 'Samples'), CATDS: 9.2997876438350002E-2; n = 1
FLT4 = details: read-out: apparent Kd; compound concentrations: 100 nM and 1000 nM (sheet 'Samples'), CATDS: 0.48274666395287902; n = 1
GALK1 = details: read-out: apparent Kd; compound concentrations: 100 nM and 1000 nM (sheet 'Samples'), CATDS: 7.3268745996591306E-2; n = 1
LIMK1 = details: read-out: apparent Kd; compound concentrations: 100 nM and 1000 nM (sheet 'Samples'), CATDS: 8.69066115858768E-2; n = 1
MAP4K5 = details: read-out: apparent Kd; compound concentrations: 100 nM and 1000 nM (sheet 'Samples'), CATDS: 6.8685970274903196E-2; n = 1
NLK = details: read-out: apparent Kd; compound concentrations: 100 nM and 1000 nM (sheet 'Samples'), CATDS: 6.8663594256603303E-2; n = 1
RIPK2 = details: read-out: apparent Kd; compound concentrations: 100 nM and 1000 nM (sheet 'Samples'), CATDS: 0.16558982732925701; n = 1
CDC42BPB = details: read-out: apparent Kd; compound concentrations:100 nM and 1000 nM (sheet 'Samples'); n = 1
CDC42BPG = details: read-out: apparent Kd; compound concentrations:100 nM and 1000 nM (sheet 'Samples'); n = 1
PKN1 = details: read-out: apparent Kd; compound concentrations:100 nM and 1000 nM (sheet 'Samples'); n = 1
PRKACA = details: read-out: apparent Kd; compound concentrations:100 nM and 1000 nM (sheet 'Samples'); n = 1
PRKACB = details: read-out: apparent Kd; compound concentrations:100 nM and 1000 nM (sheet 'Samples'); n = 1
PRKG1 = details: read-out: apparent Kd; compound concentrations:100 nM and 1000 nM (sheet 'Samples'); n = 1
PRKX = details: read-out: apparent Kd; compound concentrations:100 nM and 1000 nM (sheet 'Samples'); n = 1
ROCK1 = details: read-out: apparent Kd; compound concentrations:100 nM and 1000 nM (sheet 'Samples'); n = 1
ROCK2 = details: read-out: apparent Kd; compound concentrations:100 nM and 1000 nM (sheet 'Samples'); n = 1
STK26 = details: read-out: apparent Kd; compound concentrations:100 nM and 1000 nM (sheet 'Samples'); n = 1
[1] = compound concentrations:100 nM and 1000 nM (sheet 'Samples')

Cl.Oc1cccc(-c2nc(-c3ccccc3)[nH]c2-c2ccncc2)c1 [SB-610251-B]
potency estimated from few doses (BUB1; [1]): 2530 nM
potency estimated from few doses (MAPK14; [1]): 1570 nM

Cc1cc(N2CCC(NS(=O)(=O)c3ccc(F)cc3)CC2)nc(Nc2cccc(C#N)c2)n1.O=C(O)C(F)(F)F [GSK1653537A]
potency estimated from few doses (BUB1; compound concentrations: 100 nM and 1000 nM (sheet 'Samples'), CATDS: 0.134254488051117): 1700 nM
potency estimated from few doses (MAPK11): 822 nM
potency estimated from few doses (MAPK14; compound concentrations: 100 nM and 1000 nM (sheet 'Samples'), CATDS: 0.28659928881312002): 232 nM
potency estimated from few doses (MAPKAPK2): 573 nM
potency estimated from few doses (PIK3CD; CATDS: 0.38142915880681): 144 nM

Cc1ccc2c(-c3ccnc(Nc4ccc5c(c4)OCCO5)n3)c(-c3ccc(C(F)(F)F)cc3)nn2n1 [GW832467X]
potency estimated from few doses (CAMK2B): 475 nM

Cc1cccc(CC(=O)N2CCc3c2ccc(-c2cn(C)c4ncnc(N)c24)c3F)n1 [GSK2656157]
potency estimated from few doses (AXL): 503 nM
potency estimated from few doses (EIF2AK1): 751 nM

c1ccc(-c2ccnc3[nH]ccc23)cc1 [SB-693578]
potency estimated from few doses (BMP2K): 1680 nM
potency estimated from few doses (FN3KRP): 1850 nM
potency estimated from few doses (MAP3K5): 2330 nM
potency estimated from few doses (PDXK): 1330 nM

Cl.O=C(Nc1ccc(Oc2ccc3[nH]c(NC(=O)c4ccco4)nc3c2)cc1)Nc1cc(C(F)(F)F)ccc1F [GW683134A_KCGS]
potency estimated from few doses (AXL): 1640 nM
potency estimated from few doses (ERBB3): 1130 nM
potency estimated from few doses (MAP3K1): 2000 nM
potency estimated from few doses (RET; [1]): 498 nM
potency estimated from few doses (ZAK): 2150 nM

Cc1c2ccc(N(C)c3ccnc(Nc4cccc(S(N)(=O)=O)c4)n3)cc2nn1Cc1ccccc1.Cc1c2ccc(N(C)c3ccnc(Nc4cccc(S(N)(=O)=O)c4)n3)cc2nn1Cc1ccccc1.Cl.Cl [GW787226A]
potency estimated from few doses (AURKB; compound concentrations: 100 nM and 1000 nM (sheet 'Samples'), CATDS: 8.6866554765288095E-2): 941 nM
potency estimated from few doses (DDR1): 776 nM
potency estimated from few doses (FLT4): 35.3 nM
potency estimated from few doses (GALK1): 1650 nM
potency estimated from few doses (LIMK1): 940 nM
potency estimated from few doses (MAP4K5): 2130 nM
potency estimated from few doses (NLK): 2130 nM
potency estimated from few doses (PIK3CD; CATDS: 0.18116624440708201): 176 nM
potency estimated from few doses (RET; compound concentrations: 100 nM and 1000 nM (sheet 'Samples'), CATDS: 0.101759373704586): 612 nM
potency estimated from few doses (RIPK2): 209 nM

CC(C)NCC(Cc1ccccc1)NC(=O)c1cc(Br)c(-c2ccnc3[nH]ccc23)s1.CC(C)NCC(Cc1ccccc1)NC(=O)c1cc(Br)c(-c2ccnc3[nH]ccc23)s1.Cl.Cl (stereo not shown) [GSK1383281A]
potency estimated from few doses (AURKB; [1]): 950 nM
potency estimated from few doses (CDC42BPB): 1320 nM
potency estimated from few doses (CDC42BPG): 1360 nM
potency estimated from few doses (PKN1): 840 nM
potency estimated from few doses (PRKACA): 70.2 nM
potency estimated from few doses (PRKACB): 102 nM
potency estimated from few doses (PRKG1): 13.6 nM
potency estimated from few doses (PRKX): 1100 nM
potency estimated from few doses (ROCK1): 43.1 nM
potency estimated from few doses (ROCK2): 48 nM
potency estimated from few doses (STK26): 1940 nM
